Our source for the PBM binding z-score values is the supplement of paper PMC6555819.

The test system of the first assay is LXRb:RXRa (NR concentration 270 nM, RXRa partner concentration 90 nM). As to the kind of experiment: PBM binding z-score (relative to random genomic background probes); higher = stronger binding; sequences stand for … in GC…GCGATTGACAGCGTAGAATGAAGG
A digest of the protocol:
(§1)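 Ligand-free nuclear receptor dimers were bound for 1 h to custom Agilent 4×180K protein-binding microarrays. Detection used antibodies against each partner (one per run). Binding z-scores rest on regression-normalized fluorescence, with random background probes as the reference.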
GCTAGTTGTTCAGTAAAAGGTCACACACCGGTCG displayed a PBM binding z-score of 4.06.

Regarding CCTAGCAGGCCAATCTGGGTCCCTCAAGGCTTGA, the PBM binding z-score was -0.838.

Regarding CTTACTGGGCCACGAAAGGTCATTGATTCAGTGA, the PBM binding z-score was 5.13.

AGAACGAGGGCAAAGAGTTGATAGCACGGGTGGC: the PBM binding z-score was -0.152.

GCTAGCAGGCCATTTGGGTCAATCAATGACGGGC showed a PBM binding z-score of 0.271.

GCTATTAGTTGAAGGGGCAACCGAATGATTCTCG came in with a PBM binding z-score of 0.151.

Take AGTCAAAGTTCAGGACGAGGTAACGAAAAGCACG: the PBM binding z-score worked out at 1.92.

Regarding CTCGAAAGGTCGTGCTCAGGCGAGTATACCAAAC, the PBM binding z-score came out at 2.93.

AGAAGGAGGTTACCAAAGATCAGGGAAACGCTTG registered a PBM binding z-score of 2.9.

With TTTCAAAGTTCAAAGGTAACGTAAGTATCCACAC, the PBM binding z-score was found to be 4.86.

In turn, CGTCCAAGGTCAGAGAGGTCAGTGAGTGCCGAGT had a PBM binding z-score of 4.79.

CAAACTAGGTCAAGAGGTCAAGGTCCGCTTCCCG registered a PBM binding z-score of 4.63.

In the case of CGTCAAAGTTCAACTAAGCTAACGTAAAGCACGC, the PBM binding z-score stood at 4.26.

Sequence GAGACTGGGGCATCAGCAGGTTACCATAACTTAA yielded a PBM binding z-score of 1.28.

TCTAGTTAGTCACGGAGGTCACACACGACGGGTA registered a PBM binding z-score of 3.3.

Regarding CGTCCAAGGCCAGCAGGTCAGTGAAAGCGACGTG, the PBM binding z-score was -0.00321.

With CCAGACCGGTGAGAAGGTAACTCAGCCTCGATTA, the PBM binding z-score is -0.175.

The sequence CCGACTGGGACAAGGTTACCATAACGCACAGCCA displayed a PBM binding z-score of 0.507.

The next assay has as its system LXRb homodimer (NR concentration 270 nM). Described as above. The procedure, abridged:
as §1
Sequence ATATGTAGGTTAAGGGTCAGTCAGGTTGGTTCGC gave a PBM binding z-score of 0.965.

As to TTACCAAGGTGAAAGGGCGTTGATGCACGCCTTG, the PBM binding z-score was -0.657.

Turning to CGTCAAAGTTCGACTAAGGTAACGTAAAGCACGC, the PBM binding z-score stood at 0.121.

As for CAAACTAGGGCAAGGTCAAAGTCGGTTTGTGCCA, the PBM binding z-score was 0.468.

Turning to ACTATTAGTTGACTTACGGCAACCGATACGACGC, the PBM binding z-score stood at 0.908.

In the case of CCGACTGGGGCATAAGGTTACTATAAGCCAGCCC, the PBM binding z-score was -1.18.

In the case of GCAGACAGGTGAAACGCAGGGAACTCAGGGTGGC, the PBM binding z-score is -1.21.

For the sequence TAGCCTACGTCATGCGGGCCAGTATAGTGTCGGC, the PBM binding z-score is -0.753.

Regarding CCTACTGGGCCACGGTCATTGATCAGTCAAAGCA, the PBM binding z-score is -0.712.

Turning to CGAACTAGGTCAAGGACAGTGATTCTCCGCACGC, the PBM binding z-score is -0.542.

Take CCAGACAGGTGAAAGATAACTCAGTCTGGTACGC: the PBM binding z-score was -0.465.

The sequence TATACAGGGTCAAAGGCCAGGGTACGAATGTCGA showed a PBM binding z-score of 2.5.

In the case of CCTAGTTGGTCAAGGTCACAAACGCTATAGGTAC, the PBM binding z-score was found to be 0.933.

On to CGTCCAAGGTCAGAGAGGTCAGGGAATGCCGAGT, for which the PBM binding z-score was 0.359.

Take GCCTACGGGTCAAAGGTTATAGCATGAATAGAAT: the PBM binding z-score was -0.175.

Consider GGCACGAGGGCAAAGTTGATAGCATCTGTCGACG, for which the PBM binding z-score was -0.874.

Take GCAGACAGGTGAAACGCAGGTAAATCAGGGTGGC: the PBM binding z-score is -0.862.

TCTAGTTGGTCACGGAGGTGACACACGACGGGTA: the PBM binding z-score was found to be 0.00515.

The sequence CAAGACAGGTGAGAAGGTAACTCAGCCTCGATTA displayed a PBM binding z-score of 0.194.

For the sequence TCGAGTAGGTTAGTCGGGGCATTAAGCCAACATA, the PBM binding z-score was -0.774.

Turning to CTACCAAGGTGAAAAAGGTCGTTGATTACTATTC, the PBM binding z-score was -0.412.

As for ACTAGCAGGCCAAGTTTGGGTCAGTCAAACAAAG, the PBM binding z-score is -0.904.

For the sequence GCTAGTTGTTCAGTAAAAGGTCACACACCGGTCG, the PBM binding z-score was determined as 0.882.

For CCTAGCAGGCCAATCTGGGTCCCTCAAGGCTTGA, the PBM binding z-score was -1.11.

The sequence CTTACTGGGCCACGAAAGGTCATTGATTCAGTGA came in with a PBM binding z-score of 0.827.

Turning to AGAACGAGGGCAAAGAGTTGATAGCACGGGTGGC, the PBM binding z-score is -0.712.

As to GCTAGCAGGCCATTTGGGTCAATCAATGACGGGC, the PBM binding z-score was -0.737.

As to GCTATTAGTTGAAGGGGCAACCGAATGATTCTCG, the PBM binding z-score was -0.16.

On to AGTCAAAGTTCAGGACGAGGTAACGAAAAGCACG, for which the PBM binding z-score amounted to 0.307.

For the sequence CTCGAAAGGTCGTGCTCAGGCGAGTATACCAAAC, the PBM binding z-score was -0.132.

In turn, AGAAGGAGGTTACCAAAGATCAGGGAAACGCTTG had a PBM binding z-score of 0.368.

With TTTCAAAGTTCAAAGGTAACGTAAGTATCCACAC, the PBM binding z-score came out at 2.71.

For CGTCCAAGGTCAGAGAGGTCAGTGAGTGCCGAGT, the PBM binding z-score was determined as 0.412.

In turn, CAAACTAGGTCAAGAGGTCAAGGTCCGCTTCCCG displayed a PBM binding z-score of 1.32.

For CGTCAAAGTTCAACTAAGCTAACGTAAAGCACGC, the PBM binding z-score turned out to be 2.57.

With GAGACTGGGGCATCAGCAGGTTACCATAACTTAA, the PBM binding z-score was 0.0718.

TCTAGTTAGTCACGGAGGTCACACACGACGGGTA yielded a PBM binding z-score of 0.442.

For the sequence CGTCCAAGGCCAGCAGGTCAGTGAAAGCGACGTG, the PBM binding z-score is -1.05.

Take CCAGACCGGTGAGAAGGTAACTCAGCCTCGATTA: the PBM binding z-score was -0.35.

Take CCGACTGGGACAAGGTTACCATAACGCACAGCCA: the PBM binding z-score was -0.706.

The subject of a further assay is PPARa:RXRa (NR concentration 270 nM, RXRa partner concentration 90 nM). The description is as above. A digest of the protocol:
as §1
Sequence ATATGTAGGTTAAGGGTCAGTCAGGTTGGTTCGC registered a PBM binding z-score of 6.05.

On to TTACCAAGGTGAAAGGGCGTTGATGCACGCCTTG, for which the PBM binding z-score worked out at 3.48.

On to CGTCAAAGTTCGACTAAGGTAACGTAAAGCACGC, for which the PBM binding z-score is 1.88.

Sequence CAAACTAGGGCAAGGTCAAAGTCGGTTTGTGCCA registered a PBM binding z-score of 5.56.

Turning to ACTATTAGTTGACTTACGGCAACCGATACGACGC, the PBM binding z-score is -0.179.

Take CCGACTGGGGCATAAGGTTACTATAAGCCAGCCC: the PBM binding z-score is 1.63.

GCAGACAGGTGAAACGCAGGGAACTCAGGGTGGC returned a PBM binding z-score of 0.613.

For TAGCCTACGTCATGCGGGCCAGTATAGTGTCGGC, the PBM binding z-score was -0.592.

On to CCTACTGGGCCACGGTCATTGATCAGTCAAAGCA, for which the PBM binding z-score amounted to 1.3.

In turn, CGAACTAGGTCAAGGACAGTGATTCTCCGCACGC showed a PBM binding z-score of 4.8.

CCAGACAGGTGAAAGATAACTCAGTCTGGTACGC: the PBM binding z-score is 0.902.

TATACAGGGTCAAAGGCCAGGGTACGAATGTCGA: the PBM binding z-score worked out at 6.27.

As for CCTAGTTGGTCAAGGTCACAAACGCTATAGGTAC, the PBM binding z-score was found to be 3.93.

On to CGTCCAAGGTCAGAGAGGTCAGGGAATGCCGAGT, for which the PBM binding z-score is 5.

With GCCTACGGGTCAAAGGTTATAGCATGAATAGAAT, the PBM binding z-score came to 6.6.

On to GGCACGAGGGCAAAGTTGATAGCATCTGTCGACG, for which the PBM binding z-score was found to be 3.29.

Consider GCAGACAGGTGAAACGCAGGTAAATCAGGGTGGC, for which the PBM binding z-score was 0.983.

TCTAGTTGGTCACGGAGGTGACACACGACGGGTA: the PBM binding z-score stood at 1.43.

Turning to CAAGACAGGTGAGAAGGTAACTCAGCCTCGATTA, the PBM binding z-score is 0.791.

For TCGAGTAGGTTAGTCGGGGCATTAAGCCAACATA, the PBM binding z-score came out at 0.728.

CTACCAAGGTGAAAAAGGTCGTTGATTACTATTC yielded a PBM binding z-score of 2.61.

In turn, ACTAGCAGGCCAAGTTTGGGTCAGTCAAACAAAG registered a PBM binding z-score of 0.619.

GCTAGTTGTTCAGTAAAAGGTCACACACCGGTCG came in with a PBM binding z-score of 4.13.

As for CCTAGCAGGCCAATCTGGGTCCCTCAAGGCTTGA, the PBM binding z-score was -0.178.

Turning to CTTACTGGGCCACGAAAGGTCATTGATTCAGTGA, the PBM binding z-score was 5.66.

Sequence AGAACGAGGGCAAAGAGTTGATAGCACGGGTGGC had a PBM binding z-score of 1.78.

As for GCTAGCAGGCCATTTGGGTCAATCAATGACGGGC, the PBM binding z-score was 1.4.

As to GCTATTAGTTGAAGGGGCAACCGAATGATTCTCG, the PBM binding z-score is 0.84.

AGTCAAAGTTCAGGACGAGGTAACGAAAAGCACG yielded a PBM binding z-score of 3.39.

For the sequence CTCGAAAGGTCGTGCTCAGGCGAGTATACCAAAC, the PBM binding z-score worked out at 5.03.

The sequence AGAAGGAGGTTACCAAAGATCAGGGAAACGCTTG came in with a PBM binding z-score of 2.79.

On to TTTCAAAGTTCAAAGGTAACGTAAGTATCCACAC, for which the PBM binding z-score is 5.69.

In turn, CGTCCAAGGTCAGAGAGGTCAGTGAGTGCCGAGT registered a PBM binding z-score of 5.19.

With CAAACTAGGTCAAGAGGTCAAGGTCCGCTTCCCG, the PBM binding z-score is 6.41.

In turn, CGTCAAAGTTCAACTAAGCTAACGTAAAGCACGC displayed a PBM binding z-score of 5.08.

The sequence GAGACTGGGGCATCAGCAGGTTACCATAACTTAA returned a PBM binding z-score of 1.73.

TCTAGTTAGTCACGGAGGTCACACACGACGGGTA yielded a PBM binding z-score of 3.76.

Turning to CGTCCAAGGCCAGCAGGTCAGTGAAAGCGACGTG, the PBM binding z-score stood at 0.83.

As to CCAGACCGGTGAGAAGGTAACTCAGCCTCGATTA, the PBM binding z-score was -0.101.

For the sequence CCGACTGGGACAAGGTTACCATAACGCACAGCCA, the PBM binding z-score was determined as 1.49.
